Hits are enriched below; roughly 19% of the tested compounds scored in any of these assays.
TDP1 cell noCPT = qHTS for Inhibitors of human tyrosyl-DNA phosphodiesterase 1 (TDP1): qHTS in cells in absence of CPT. Potency, µM (top dose mostly 46.2 µM), for the others: at the top dose activity change, negative = growth inhibition, most hits filed as inhibitors. DT40 Tdp1-/- hTDP1 cells, no CPT, ATP luminescence, 48 h. 420,000 tested, 15% active; further: potency means the concentration at half of the fitted maximal effect; nearly all actives have a fitted effect of over 55% in size
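Cells were dispensed at 400 per well, compounds added by pin tool, plates incubated ≥48 hr at 37 °C, then CellTiter-Glo added for 30 min at room temperature before luminescence reading. Line: DT40 Tdp1-/- complemented with hTDP1; camptothecin omitted.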
HT1080-NT tox = kills 2HG-producing HT-1080-NT fibrosarcoma cells. 360,000 tested, 1.6% active. HT-1080-NT fibrosarcoma viability, CellTiter-Glo ATP luminescence, 48 h. AID 686970. Potency, µM (series often up to 46.1 µM), for inactives: top-dose activity, negative = less viability, actives largely listed as cytotoxic;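 further: NT is the 2HG producing partner of a matched IDH1 knockdown line; potency means the concentration at half of the fitted maximal effect; 0% = DMSO-treated cells and -100% = media-only wells without cells; nearly all actives have a fitted effect of over 55% in size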
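Compounds were tested in concentration-response format on HT-1080-NT cells for 48 hours at 37 degrees C. Cell viability came from CellTiter-Glo luminescence; curves were classified by r2, response magnitude and activity.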
ELG1 repair inh = ELG1-dependent DNA repair inhibition | HEK293T ELG1-luciferase reporter, luminescence, 16 h; DNA damage induced by 5-fluorouridine | Potency, µM (series often up to 46.1 µM), for inactives: top-dose activity change, negative = inhibition, actives largely listed as inhibitors | 330,000 tested, 2.3% active | AID 504467; further: potency means the concentration at half of the fitted maximal effect; nearly all actives have a fitted effect of over 55% in size
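DMSO vehicle served as the neutral condition. Each well held 2,000 cells given 5-fluorouridine plus compound; after 16 hr at 37 °C/5% CO2, ONE-Glo was added and luciferase measured 30 min later.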
DT40 TDP1 CPT = DT40-hTDP1 cell growth loss with CPT; chicken DT40 Tdp1-/-;hTDP1 cells + 20 nM CPT, ATP luminescence, 48 h; Potency, µM (highest dose often 46.2 µM), for the others: at the highest dose activity change, negative = growth inhibition, actives largely listed as inhibitors; AID 686979; 420,000 tested, 12% active; further: potency means the concentration at half of the fitted maximal effect; nearly all actives have a fitted effect of over 55% in size
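Cell growth measured by CellTiter-Glo luminescence after a minimum 48 h, 37 C compound exposure with 20 nM CPT in Tdp1-knockout DT40 cells stably expressing hTDP1, seeded 400/well; qHTS titration format.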
IL1B secr inh = inhibitors of inflammasome signaling (IL-1 beta secretion). THP-1 LPS/ATP IL-1B secretion, AlphaLISA, 16 h; stronger effect = lower value. activity change, % at 57.5 µM. 360,000 tested, 4.7% active; in the data active means activity change below about -50%; inconclusive means mostly about -30% to -49%
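Secreted IL-1B measured by AlphaLISA bead assay after 16 h compound exposure of THP-1 cells; compounds (final up to 57.5 uM) added 1 h before LPS (250 ng/mL) and ATP (1.25 mM) stimulation; lower signal means less secretion.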
HT1080 IDH1KD tx = toxicity to HT-1080 IDH1 knockdown cells (counter line); HT-1080 IDH1 knockdown viability, ATP luminescence, 48 h; Potency, µM (top dose mostly 46.1 µM), for inactives: top-dose activity, negative = toxicity, hits mostly cytotoxic; 360,000 tested, 2% active;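 further: potency means the concentration at half of the fitted maximal effect; 0% = DMSO wells and -100% = cell-free medium wells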
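Using the IDH1-knockdown HT-1080 line run in the same batch and compound series as the NT line, viability after 48 h at 37 °C was determined by CellTiter-Glo luminescence and expressed as % activity.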
An asterisk follows results filed as active; u = inconclusive; x = not tested or not shown; ! = a repeat was not active; [ ] = another dose, or the depositor's remark. Unless noted, the call rests on the fitted dose curve; in most records, active means well fitted curve in the direction sought with a large enough effect; inconclusive means small, poorly fitted or top-dose-only effect, or another doubt; inactive means no such curve, though single readings can be large; an effect the other way counts as inactive or inconclusive. Unless noted, on the % scale 0 is the no-effect control and ±100 the full control effect.

SMILES | TDP1 cell noCPT | HT1080-NT tox | ELG1 repair inh | DT40 TDP1 CPT | IL1B secr inh | HT1080 IDH1KD tx
Nc1nonc1C(=O)NCCNCc1ccc(Cl)c(Cl)c1 | u | x | x | -30.0% | x | x
Cc1nn(Cc2ccccc2)c2c1C(c1cccc(Cl)c1)C(C#N)=C(N)O2 (stereo not given) | 18.4µM* | -24.1% | u | 23.1µM* | 62.0 | u
Cc1ccc(NC(=O)C[n+]2ccn(C3=C([O-])c4ccccc4C3=O)c2)cc1 | -11.2% | -9.3% | 3.3% | 13.8% | -3.4 | -14.9%
COCC(C)n1c(C)cc(C(=O)CSc2nnc(Nc3ccccc3F)s2)c1C (stereo not given) | u | -2.9% | u | 23.1µM* | -16.4 | -25.8%
CCOC(=O)c1sc(NC(=O)c2ccccc2OCC)nc1C | u | 0.0% | 4.8% | 20.6µM* | 17.9 | 23.2%
Cc1ccccc1-n1c(SCc2csc(Nc3ccccc3)n2)nnc1-c1cccnc1 | 13µM* | 0.4% | u | 11.6µM* | -23.4 | -11.1%
O=C(NCC1CCCO1)c1ccc2c(c1)C(=O)N(c1cccc([N+](=O)[O-])c1)C2=O (stereo not given) | -16.4% | 0.0% | -1.0% | -10.3% | 4.6 | 13.9%
COC(=O)C1CCN(C(=O)COC(=O)c2cc(-c3ccccc3)nc3ccc(OC)cc23)CC1 | u | -4.9% | 18.3µM* | u | -26.2 | -16.2%
COc1ccc(C(=O)Nc2nnc(Cc3ccccc3)s2)c(OC)c1 | -5.3% | -22.0% | 18.4% | -17.6% | -9.4 | -4.5%
CCOC(=O)CN1C(=O)S/C(=C/c2cc(C)n(-c3ccccn3)c2C)C1=O | u | -1.9% | u | u | -7.2 | -2.7%
CSc1ccc(OC2(C)CCN(Cc3cc4ccccc4o3)C2)cc1 (stereo not given) | -25.0% | 1.3% | x | -22.6% | 17.8 | 3.0%
CCn1c(SCC(=O)Nc2oc(-c3ccccc3)c(-c3ccccc3)c2C#N)nnc1-c1ccncc1 | u | -0.6% | -13.5% | 13µM* | 4.0 | 0.1%
C=CCn1c(O)c(N=NC(=O)CNC(=O)c2ccco2)c2ccccc21 | 4.11µM* | u | 6.8% | 6.51µM* | 36.7 | 20.6µM*
COc1ccccc1NC(=S)N(CCCN1CCOCC1)Cc1cn(C)c2ccccc12 | 16.4µM* | 1.0% | -29.9% | 14.6µM* | -7.7 | 1.7%
COc1cccc(/C=N/NC(=O)c2c(C)nc3ccc(Cl)cn23)c1OC | u | -2.3% | -3.1% | 16.4µM* | 5.6 | 0.0%
Cc1ccsc1/C=C(\C#N)C(=O)NC1CCS(=O)(=O)C1 (stereo not given) | 11.1% | -2.1% | 8.5% | -4.6% | 0.0 | 0.2%
C[n+]1ccc(/C=C/c2cc[n+](C)c3ccccc23)c2ccccc21 | 0.0794µM* | x | x | 0.1µM* | x | x
COc1ccc(C(C)C)cc1-c1cc(C(=O)NCc2cccc(C(F)(F)F)c2)[nH]n1 | u | -1.9% | x | u | 1.4 | 3.2%
CCOC(=O)CNC(=O)CNC(=O)c1ccc(OC(C)C)cc1 | -1.6% | -2.5% | u | 0.3% | 1.2 | -0.1%
CN(C(=O)c1ccc(NC(=O)Cc2ccc([N+](=O)[O-])cc2)cc1)C1CC1 | u | 7.3% | -10.9% | u | 3.1 | 8.4%
O=C(c1cnc(Cl)c(Cl)c1)N1CCN(S(=O)(=O)c2cccs2)CC1 | -3.5% | -0.1% | x | -25.1% | 8.0 | 4.7%
Cc1cccc(N2CCN(CCCNC(=O)C3CCCN(c4ncnc5c4nc4n5CCCCC4)C3)CC2C)c1 (stereo not given) | 11.6µM* | 20.6µM* | 11.6µM* | u | -76.7* | 16.4µM*
COc1ccc(NC(=O)CC(c2ccccc2)c2ccco2)cc1 (stereo not given) | 16.4µM* | u | -14.4% | u | -4.8 | -16.6%
CCc1ccc(Nc2n[n+](-c3ccccc3)c(-c3cccc(C)c3)s2)cc1 | 5.8µM* | -26.4% | 14.7% | 7.31µM* | -20.4 | -17.8%
CCOC(=O)N1CCc2[nH]c3ccc(C)cc3c2C1 | 23.1µM* | u | u | 14.6µM* | u | -23.3%
SMILES | TDP1 cell noCPT | HT1080-NT tox | ELG1 repair inh | DT40 TDP1 CPT | IL1B secr inh | HT1080 IDH1KD tx
NCC(c1ccccc1Cl)c1c[nH]c2ccccc12 (stereo not given) | 13µM* | u | -2.8% | 5.17µM* | u | u
O=C(NC12CC3CC(CC(C3)C1)C2)C1CC(=O)N(c2ccccc2)C1 (stereo not given) | -28.0% | -0.8% | -12.1% | -18.6% | 12.5 | -1.6%
CCC(=O)Nc1cccc(C(=O)/C=C/c2cc(Br)ccc2OC)c1 | 4.11µM* | 8.2µM* | u | 2.91µM* | -104.5* | 8.2µM*
N#C/C(=C\c1ccc([N+](=O)[O-])o1)c1nc2ccccc2[nH]1 | 0.82µM* | 5.8µM* | u | 0.581µM* | -100.5* | 5.8µM*
COc1cc2c(cc1OC)C(COc1ccc3c(C)cc(=O)oc3c1)N(C(=O)c1cccc(OC)c1OC)CC2 (stereo not given) | 23.1µM* | x | x | u | x | x
CC1CCN(S(=O)(=O)c2ccc(C(=O)Nc3ccccc3-c3nc4ccccc4[nH]3)cc2)CC1 | u | -0.6% | 16.4µM* | u | 4.0 | 0.0%
CCCCC1=CC2=CC(=O)C(C)(OC(=O)CC)C(=O)C2=CN1Cc1ccc2c(c1)OCO2 (stereo not given) | 14.6µM* | -26.4% | -0.5% | u | 35.2 | 1.0%
COc1ccc(C2c3cc(OC)c(OC)cc3CCN2C(=O)c2ccccc2Br)cc1OC (stereo not given) | u | -18.1% | u | -10.8% | u | 0.6%
CS(=O)(=O)N(Cc1ccccc1)c1ccccc1C(=O)Nc1ccccc1C(=O)NCc1ccco1 | -28.1% | -0.4%[9.24 µM] | -15.8% | -13.8% | 6.8 | -4.7%
Cc1cc(C(=O)NCc2ccc(Cl)cc2)c2c(C)nn(-c3ccccc3)c2n1 | -16.5% | x | x | -2.3% | x | x
CCOc1ccc(CCNC(=O)c2cc3c(=O)n(C)c4ccccc4c3n2C)cc1OCC | 11.6µM* | x | x | 23.1µM* | x | x
CCN(CC)CCn1c(=N)n(CC(O)COc2ccccc2)c2ccccc21 (stereo not given) | 18.4µM* | 16.4µM* | u | u | -29.1 | u
O=C1/C(=C\c2ccc(O)cc2)SC(=S)N1/N=C/c1ccc(O)cc1 | -1.4% | 1.2% | 0.0% | -25.1% | -15.5 | 6.0%
CCN(CC)CCn1c(=N)n(CCO)c2ccccc21 | -13.3% | 12.2% | 1.5% | -17.4% | -1.0 | 6.0%

High-throughput results (PubChem)
